High-throughput results as filed in PubChem.
A549 tox = kills or reduces viability of A549 cells in Nrf2 counter-screen; Potency, µM (series often up to 46 µM), without a hit: at the top dose activity change, negative = cytotoxicity, actives largely listed as inhibitors; A549 ARE-Fluc cells, CellTiter-Fluor viability, 18-24 h; 0.16% of 390,000 active; also: % is scaled to controls: 0 for no effect and ±100 for the full control effect
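A549 ARE_Fluc cells in 5% FBS OPTI-MEM were exposed to compounds in concentration-response for 18-24 h at 37 deg C. Viability was read by CellTiter-Fluor fluorescence (Ex 405/Em 525) after 30 min, before the luciferase read.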
TrxR1 substrate = rat thioredoxin reductase 1 substrate activity | AID 588456 | Potency, µM (top dose mostly 114 µM), for inactives: at the highest dose activity change, negative = substrate turnover | 0.01% of 390,000 active | purified TrxR1 substrate turnover, NADPH consumption readout; also: % is scaled to controls: 0 for no effect and ±100 for the full control effect; nearly all actives have a fitted effect of over 50% in size
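Rat TrxR1, dispensed at 90 nM, was prereduced with 400 uM NADPH (final) for 5 min at ~22 deg C, then incubated with compound 15 min before 400 uM selenite. A first-read NADPH fluorescence drop versus no-compound background flagged substrates.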
Nrf2 inh = Nrf2 pathway inhibition; A549 ARE-Fluc reporter, luciferase luminescence, 18-24 h; Potency, µM (doses to about 46 µM), without a hit: top-dose activity change, negative = inhibition, actives largely listed as inhibitors; 2.1% of 360,000 active; AID 504444; also: % is scaled to controls: 0 for no effect and ±100 for the full control effect; nearly all actives have a fitted effect of over 60% in size
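A549 ARE_Fluc cells (5000/well, 5% FBS OPTI-MEM) pre-incubated 2 h, then treated with compounds 18-24 h at 37C/5% CO2 in concentration-response. CellTiter-Fluor viability read first; BugLite luciferase luminescence after 15 min at room temperature gives Nrf2 activity.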
Mito fusion act = mitochondrial division inhibition or fusion activation. 0.23% of 320,000 active. S. cerevisiae fusion-defective mutant growth rescue, CellTiterGlo 48 h. Potency, µM (top dose mostly 46.1 µM), for the others: top-dose growth rescue (activation), usual class: activators; also: % of control where 0% means no effect; nearly all actives have a fitted effect of over 45% in size
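Read-out: ATP-based luminescence (CellTiterGlo, 10 min ambient) reporting growth of fusion-defective ts yeast after 48 hours at 37C on glycerol/ethanol YPEG medium in the presence of compound.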
mIDH1 inhibitor = blocks human mutant IDH1 R132H enzyme. O75874. IDH1-R132H enzyme, NADPH consumption, diaphorase/resazurin fluorescence. Potency, µM (series often up to 76.6 µM), without a hit: at the top dose activity change, negative = inhibition, usual class: inhibitors. 0.093% of 390,000 active; also: % is scaled to controls: 0 for no effect and ±100 for the full control effect; nearly all actives have a fitted effect of over 65% in size
Target sequence (O75874 whole entry R132H, stated change not applied): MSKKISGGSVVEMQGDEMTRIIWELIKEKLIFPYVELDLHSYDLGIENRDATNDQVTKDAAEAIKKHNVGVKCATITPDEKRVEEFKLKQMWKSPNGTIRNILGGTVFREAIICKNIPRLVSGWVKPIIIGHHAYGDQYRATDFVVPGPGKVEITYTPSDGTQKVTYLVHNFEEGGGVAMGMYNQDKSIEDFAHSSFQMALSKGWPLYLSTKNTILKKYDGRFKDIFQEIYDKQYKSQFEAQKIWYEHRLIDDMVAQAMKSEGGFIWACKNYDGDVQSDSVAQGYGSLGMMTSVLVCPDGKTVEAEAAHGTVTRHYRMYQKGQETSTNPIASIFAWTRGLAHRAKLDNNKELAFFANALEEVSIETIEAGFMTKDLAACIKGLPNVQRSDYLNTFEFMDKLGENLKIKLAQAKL
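IDH1-R132H (0.5 ug/mL) preincubated 30 min with compound, then NADPH (0.016 mM) and alpha-KG (2 mM) added; 80 min at RT, pH 7.5. Remaining NADPH coupled via diaphorase/resazurin to fluorescence (540/590 nm); concentration-response curves normalized to no-enzyme control.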
rTrxR1 inhibitor = rat TrxR1 inhibition | O89049 | recombinant rTrxR1, NADPH fluorescence consumption, selenite substrate | Potency, µM (series often up to 114 µM), for inactives: top-dose activity change, negative = inhibition, actives largely listed as inhibitors | 1% of 390,000 active | AID 588453; also: % is scaled to controls: 0 for no effect and ±100 for the full control effect; nearly all actives have a fitted effect of over 65% in size
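Rat TrxR1 (90 nM in the dispensed reagent) was pre-reduced with 400 uM NADPH for 5 min at room temperature, then incubated with compound for 15 min. After 400 uM selenite was added, NADPH fluorescence (Ex 340/Em 450 nm) was followed for 8 min.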
Starred values were filed as active, the others as inactive; [ ] = another dose, or the depositor's remark. An excerpt weighted towards active compounds, which were near 3.1% of everything screened. Calls follow the shape of the dose curve; as a rule, active = well fitted curve in the direction sought with a large enough effect; inconclusive = small, poorly fitted or top-dose-only effect, or another doubt; inactive = no such curve, though single readings can be large; an effect the other way counts as inactive or inconclusive. Potency is read from the fitted curve at half-maximal effect.

Results for Cc1ccc2c(c1)c(=O)c(C(=O)c1ccncc1)cn2CC(=O)Nc1c(C)cccc1C ?
A549 tox: -0.6%; TrxR1 substrate: 2.0%[57.1 µM]; mIDH1 inhibitor: -4.0%; rTrxR1 inhibitor: 20.4%[57.1 µM]

Results for Cc1cc(NC(=O)CS(=O)(=O)c2cn(Cc3cccc(F)c3)c3ccccc23)no1 ?
A549 tox: inconclusive; TrxR1 substrate: -3.2%; Nrf2 inh: 23.1µM*; Mito fusion act: 3.4%; mIDH1 inhibitor: 0.5%; rTrxR1 inhibitor: 2.8%

What do the screens show for `CCN1CCc2c(sc(NC(=O)c3ccc(S(=O)(=O)N(CC)c4ccccc4)cc3)c2C(N)=O)C1`?
A549 tox: 23.1µM*; TrxR1 substrate: 0.7%[57.1 µM]; Nrf2 inh: 16.4µM*; Mito fusion act: -0.8%; mIDH1 inhibitor: -4.3%; rTrxR1 inhibitor: 4.4%[57.1 µM]

What do the screens show for `O=C(c1ccc2c(c1)OCO2)c1cn(Cc2ccc(F)cc2)c2ccccc2c1=O`?
A549 tox: -12.9%; TrxR1 substrate: -5.2%; Nrf2 inh: -19.3%; mIDH1 inhibitor: -15.5%; rTrxR1 inhibitor: 11.9%

Results for COc1ccc(NS(=O)(=O)c2ccc(N/N=C(\C)c3ccncc3)c([N+](=O)[O-])c2)cc1 ?
A549 tox: inconclusive; TrxR1 substrate: -20.5%; Nrf2 inh: 20.6µM*; Mito fusion act: -0.8%; mIDH1 inhibitor: 0.4%; rTrxR1 inhibitor: -15.8%

What do the screens show for `Cn1c(=O)c(=O)n(C)c2cc(N3CCCC3)c(NS(=O)(=O)c3ccc(Cl)cc3)cc21`?
A549 tox: -11.1%; TrxR1 substrate: -0.6%; Nrf2 inh: -2.6%; Mito fusion act: 10.3%; mIDH1 inhibitor: 5.2%; rTrxR1 inhibitor: 35.5µM*

Results for Cc1cccc(OCCSc2nc(N)cc(N)n2)c1 ?
A549 tox: 0.4%; TrxR1 substrate: -15.0%; Nrf2 inh: -6.9%; Mito fusion act: 15.0%; mIDH1 inhibitor: 0.4%; rTrxR1 inhibitor: 39.8µM*

How did COc1ccccc1C(=O)Nc1nnc(SCc2cc(=O)c3ccccc3[nH]2)s1 do in these assays?
A549 tox: inconclusive; TrxR1 substrate: -0.7%[57.1 µM]; mIDH1 inhibitor: 2.5%; rTrxR1 inhibitor: 10.9%[57.1 µM]

How did O=C(Nc1cccc(-c2nc3ccccc3o2)c1)c1ccc(N2C(=O)C3C4C=CC(C4)C3C2=O)cc1 (stereo not drawn) do in these assays?
A549 tox: inconclusive; TrxR1 substrate: 7.6%; Nrf2 inh: 9.2µM*; Mito fusion act: 0.9%; mIDH1 inhibitor: 12.1%; rTrxR1 inhibitor: 16.5%

Results for COc1ccccc1C=C1SC(=S)NC1=O ?
A549 tox: -16.7%; TrxR1 substrate: -22.6%; Nrf2 inh: -2.4%; mIDH1 inhibitor: 1.4%; rTrxR1 inhibitor: inconclusive

What do the screens show for `O=C(c1ccc(-c2ccc([N+](=O)[O-])cc2)o1)N1CCN(S(=O)(=O)c2cccs2)CC1`?
A549 tox: -0.6%; TrxR1 substrate: 5.4%; Nrf2 inh: 8.5%; Mito fusion act: 7.4%; mIDH1 inhibitor: 2.3%; rTrxR1 inhibitor: 44.7µM*

How did COCCn1c(SCC(=O)c2c(-c3ccccc3)n(C)c3ccccc23)nnc1-c1ccncc1 do in these assays?
A549 tox: 0.1%; TrxR1 substrate: -4.2%; Nrf2 inh: inconclusive; Mito fusion act: -1.7%; mIDH1 inhibitor: 2.2%; rTrxR1 inhibitor: -11.1%

What do the screens show for `COc1cc(NC(=O)c2cc(-c3ccccc3)nc3c2cnn3C(C)C)cc(OC)c1OC`?
A549 tox: inconclusive; TrxR1 substrate: -13.3%; Nrf2 inh: inconclusive; mIDH1 inhibitor: -18.1%; rTrxR1 inhibitor: -14.9%

What do the screens show for `Cc1ccc(S(=O)(=O)N2CCCC2C(=O)Nc2ccc(Br)cc2)cc1` (stereo not drawn)?
A549 tox: -1.6%; TrxR1 substrate: 7.7%; Nrf2 inh: inconclusive; rTrxR1 inhibitor: 14.7%

Results for CN1CCN(C(c2ccc(Cl)cc2)c2cc(Cl)c3cccnc3c2O)CC1 (stereo not drawn) ?
A549 tox: -13.5%; TrxR1 substrate: 2.5%; Nrf2 inh: inconclusive; Mito fusion act: inconclusive; mIDH1 inhibitor: -13.1%; rTrxR1 inhibitor: 6.31µM*

Results for CCc1cccc(C)c1NC(=O)CCCN1C(=O)C(c2ccccc2)Oc2cccnc21 (stereo not drawn) ?
A549 tox: 18.8%; TrxR1 substrate: -1.4%; Nrf2 inh: 6.3%; mIDH1 inhibitor: 11.4%; rTrxR1 inhibitor: 5.4%

What do the screens show for `CCCOc1ccc2c(=O)c(-c3cc(C(=O)OC)oc3C)c(C)oc2c1`?
A549 tox: -5.6%; TrxR1 substrate: 2.8%; Nrf2 inh: 16.4µM*; Mito fusion act: 3.5%; mIDH1 inhibitor: 0.0%; rTrxR1 inhibitor: 8.5%

Results for CSc1nnc(NC(=O)c2nc(S(=O)(=O)Cc3ccccc3)ncc2Cl)s1 ?
A549 tox: -28.3%; TrxR1 substrate: -7.8%; Nrf2 inh: inconclusive; Mito fusion act: -4.9%; mIDH1 inhibitor: 2.7%; rTrxR1 inhibitor: 31.6µM*

Results for O=C(COC(=O)c1nc(Cl)c(Cl)c(Cl)c1Cl)NCc1ccccc1 ?
A549 tox: 11.6%; TrxR1 substrate: -7.5%; Nrf2 inh: 9.5%; Mito fusion act: -7.9%; mIDH1 inhibitor: 11.4%; rTrxR1 inhibitor: 44.7µM*

Results for CCc1ccc(/C=C/c2c([N+](=O)[O-])c(=O)n(C)c(=O)n2C)cc1 ?
A549 tox: inconclusive; TrxR1 substrate: -10.6%; Nrf2 inh: 13µM*; Mito fusion act: -15.5%; mIDH1 inhibitor: 8.8%; rTrxR1 inhibitor: -17.9%

How did CCOc1ccc(-c2csc(/C(C#N)=C\c3ccc(O)c([N+](=O)[O-])c3)n2)cc1 do in these assays?
A549 tox: 16.4µM*; TrxR1 substrate: -4.7%; Nrf2 inh: inconclusive; Mito fusion act: -6.9%; mIDH1 inhibitor: -18.8%; rTrxR1 inhibitor: -4.5%

Results for O=C(CCCN1C(=O)/C(=C/c2cccs2)SC1=S)NNC(=O)c1ccncc1 ?
A549 tox: inconclusive; TrxR1 substrate: -15.7%[57.1 µM]; Nrf2 inh: inconclusive; Mito fusion act: 17.5%; mIDH1 inhibitor: 9.4%; rTrxR1 inhibitor: 8.0%[57.1 µM]

What do the screens show for `Cc1ccc(Cl)cc1N1CCN(c2cccc[n+]2C)CC1`?
A549 tox: 2.5%; TrxR1 substrate: -22.6%[57.1 µM]; Nrf2 inh: 8.2µM*; Mito fusion act: -6.5%; mIDH1 inhibitor: 7.0%; rTrxR1 inhibitor: 6.1%[57.1 µM]

What do the screens show for `COc1ccc(C(=O)/C=C/C(=O)N(CC(=O)NCCC(C)C)Cc2cccs2)c(O)c1`?
A549 tox: 9.0%; TrxR1 substrate: -4.7%; Nrf2 inh: 2.3%; Mito fusion act: 21.2%; mIDH1 inhibitor: 3.3%; rTrxR1 inhibitor: 2.82µM*

Results for Cc1ccc(Cn2ccsc2=NC(=O)COC(=O)c2ccc(NC(=O)CC#N)cc2)cc1 ?
A549 tox: -14.5%; TrxR1 substrate: -7.1%; Nrf2 inh: 23.1µM*; Mito fusion act: -1.6%; mIDH1 inhibitor: -0.4%; rTrxR1 inhibitor: 1.1%

What do the screens show for `CC(C)(C)c1ccc(/C=C/C(=O)Nc2ccc3c(c2)OCCO3)cc1`?
TrxR1 substrate: -1.4%[57.1 µM]; Mito fusion act: 14.6µM*; rTrxR1 inhibitor: 3.2%[57.1 µM]

Results for CSc1cccc(NC(=S)NC(=O)CCc2ccccc2)c1 ?
A549 tox: 0.6%; TrxR1 substrate: 9.7%; Nrf2 inh: 4.8%; Mito fusion act: -8.8%; mIDH1 inhibitor: 6.7%; rTrxR1 inhibitor: -30.1%

Results for O=C1c2ccccc2C(=O)N1c1cncc2ccccc12 ?
A549 tox: 4.0%; Nrf2 inh: 20.8%
